About 3,300 (0.97%) of roughly 340,000 compounds were called active. About 9% were inconclusive and are not listed. The call rests on the fitted dose curve; in most records, active means well fitted inhibition curve with a large enough effect; inconclusive means small, poorly fitted or top-dose-only effect, or effect the other way; inactive means flat fitted curve, though single readings scatter. Some of the results follow.
assay: qHTS Assay for Modulators of miRNAs and/or Inhibitors of miR-21; conditions: HeLa miR-21-FLuc reporter, luciferase luminescence, 48 h; actives lower the signal; further: nearly all actives have a fitted effect of over 55% in size
How it was run: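 HeLa cells stably expressing CMV-driven firefly luciferase with a downstream miR-21 binding sequence, endogenously expressing miR-21, were treated with titrations (up to about 40uM final) for 48 hours at 37 degree Celsius. Luciferase luminescence was read after lysis.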
Potency means the concentration at half of the fitted maximal effect.

Potency, active:
Oc1c(/C=N/Nc2cccc3cccnc23)ccc2ccccc12 7.36 µM, COc1ccccc1-c1ccc(NC2CCCC2)nn1 13.1 µM, O=C(N=C1c2ccccc2CN1c1ccc(F)c(Cl)c1)c1cccnc1Cl 6.56 µM, COc1ccc(CNC(=O)Nc2cccc(Cl)c2)cc1 3.69 µM, Cc1c(C(=O)N(CCO)Cc2ccccc2)oc2c(F)cccc12 13.1 µM, CCN1CCN(c2ncnc3c2cnn3-c2ccc(C)c(C)c2)CC1 1.65 µM, Cc1ccsc1/C=C1\CCC(C2CCCC2)C1=O (stereo not given) 3.69 µM, Cc1nc(-c2ccc(Cl)cc2)sc1C(=O)O 11.7 µM, CN(C)c1ccc(N=Nc2cccc3ccoc23)cc1 0.826 µM, N#Cc1ccccc1CSc1nnc(-c2ccc(Br)cc2)o1 0.414 µM, CC(=O)c1ccc(NC(=O)CSc2nnc(NC(=O)Nc3ccccc3)s2)cc1 7.36 µM, Nc1c(C(=O)N2CCCC2)sc2nc(-c3ccccc3)ccc12 3.69 µM, Cc1c(-c2nsc(NC(=O)c3cccs3)n2)nnn1-c1ccc(Br)cc1 1.85 µM, O=c1oc2ccccc2cc1-c1ccccc1 16.5 µM, C/C(=N\O)c1sc(-c2ccccc2)nc1C 1.85 µM, O=C(NCCCn1ccnc1)c1cc(-c2ccccc2)on1 16.5 µM, COc1ccc2oc(C(=O)NC3CCCCC3)c(C)c2c1 2.93 µM, COc1ccc(-c2csc(N3C(=O)CNC3=S)n2)cc1 0.0585 µM, NNc1ccc(Cl)c(C(=O)O)c1 6.56 µM, NC(=O)Nc1ccccc1C(=O)NCCc1ccccc1 5.85 µM, Cc1ccc(N/C=C/C(=O)c2ccccc2)cc1Br 0.369 µM, CSc1nc(N)nc(SCC(=O)OC(C)C)c1C#N 13.1 µM, Cn1c(-c2ccc3nc(N)sc3c2)nc2cc(N)ccc21 18.5 µM, Cc1ccc(C(=O)Cc2cc3ccccc3oc2=O)c(C)c1 2.07 µM, O=C(N/N=C1\CCc2ccccc21)c1ccccc1Cl 1.85 µM, COc1cc(/C=N/OCC(=O)Nc2cc(C)cc(C)c2)ccc1OCc1ccc(Cl)cc1 2.93 µM, O=C(Nc1ccc2ncccc2c1)c1ccccc1Br 1.65 µM, Cc1ccc2c(CN(C)Cc3cccc(F)c3)cc(=O)oc2c1 13.1 µM, O=C(CCC1CCCN(C(=O)Cc2cccc(F)c2)C1)N1CCN(c2ccccn2)CC1 (stereo not given) 16.5 µM, Cc1sc(NC(=O)C2C3CCC(O3)C2C(=O)O)nc1-c1ccc(CC(C)C)cc1 (stereo not given) 3.69 µM
